Laboratory results published in PubChem BioAssay (Tox21).
Active and inactive are the calls of the source. Calls follow the shape of the dose curve; as a rule, active = well fitted curve in the direction sought with a large enough effect in the repeat runs; inconclusive = weak or mixed curves; inactive = flat fitted curve, though single readings scatter.

Assay: qHTS assay to test for compound auto fluorescence at 460 nm (blue) in HEK293 cells (AID 720678)
Conditions: blue autofluorescence 405/460 nm; series mostly up to 91.3 µM
Text: National Center for Advancing Translational Sciences [NCATS]
NIH Chemical Genomics Center [NCGC]
U.S. Environmental Protection Agency [EPA]
National Institutes of Environmental Health Sciences [NIEHS]
National Toxicology Program [NTP]
U.S. Food and Drug Administration [FDA]
Compound auto fluorescence often interferes with screening of the compound library against various biological targets and signaling pathways. Some of these compounds may have fluorophoric properties. Such properties may interfere with the assay outputs resulting in false positives and/or negatives. To decrease such complications and ensure the compound activities are relevant in terms of biological response, the Tox21 10K compound library was screened for auto fluorescence.
From the fluorophores used as reporter signals in our screening assays, the auto fluorescence equivalencies of compounds against three fluorophores have been evaluated: Triamterene, Fluorescein and Rose Bengal sodium for blue, green and red fluorescence, respectively. The fluorescence intensities were measured using Excitation/Emission wavelengths at 405/460nm, 485/535nm and 540/590nm for blue, green and red labels, respectively. This assay includes the blue fluorescence data.
Tox21 Assay Protocol Summary:
2,000 HEK293 cells in 5 uL of culture medium containing 10% dialyzed FBS per well were dispensed into black wall/clear bottom 1536-well plates using a Multidrop Combi Dispenser (Thermo Scientific). The assay plates were incubated for 4-5 hr at 37C to allow cell attachment to the well bottom, followed by the transfer of 23 nL compound or DMSO vehicle by a pintool work station (Kalypsys, San Diego, CA). After the assay plates were incubated overnight at 37C and 5% CO2, fluorescence intensities in the assay plates were measured by an Envision (PerkinElmer, Shelton, CT) plate reader using three labels for measuring blue, green and red fluorescence at […] 460, 535 and 590nm respectively.

Compound | outcome
CCCCCCCCC/C=C/CC1CC(=O)OC1=O (stereo not given) | inactive
CCCCCCCCCCCCCCCO | inactive
CC1CCC(C(C)C)C(O)C1 (stereo not given) | inactive
CCCCCCCCCCCCc1ccccc1 | inactive
C=CCOC(=O)c1ccccc1C(=O)OCC=C | inactive
NNc1nncc2ccccc12 | inactive
CCCCN(CCCC)CCCC | inactive
CC(C)(N)CO | inactive
OC[C@H]1O[C@@](CO)(O[C@H]2O[C@H](CO)[C@@H](O)[C@H](O)[C@H]2O)[C@@H](O)[C@@H]1O | inactive
CC(C)(C)[C@@H](O)[C@@H](Cc1ccc(Cl)cc1)n1cncn1 | inactive
CC[C@H](C)C(=O)O[C@H]1C[C@@H](C)C=C2C=C[C@H](C)[C@H](CC[C@@H]3C[C@@H](O)CC(=O)O3)[C@H]21 | inactive
O=C(O)c1cc(C(=O)O)cc(S(=O)(=O)O)c1 | inactive
CCCCCC1=CCCC1=O | inactive
C[C@H]1C[C@H]2[C@@H]3CCC4=CC(=O)C=C[C@]4(C)[C@@]3(F)[C@@H](O)C[C@]2(C)[C@@]1(O)C(=O)CO | inactive
Fc1ccc(Br)cc1 | inactive
CCCCCCCC(=O)OC | inactive
O=C(CC(C(=O)OC1CCCCC1)S(=O)(=O)O)OC1CCCCC1 (stereo not given) | inactive
CC1=CC(=O)NS(=O)(=O)O1 | inactive
COCCCOc1ccnc(CS(=O)c2nc3ccccc3[nH]2)c1C (stereo not given) | inactive
CCCCCCCCCCCCS | inactive

Compound | outcome
CN(C)CCCN | inactive
CC(O)COCC(C)O (stereo not given) | inactive
CCc1cccc(C)c1N | inactive
CCC(O)OC(O)CC (stereo not given) | inactive
CC(C)CC(=O)CC(C)C | inactive
O=P(OC(CCl)CCl)(OC(CCl)CCl)OC(CCl)CCl | inactive
OCC(CO)(CBr)CBr | inactive
COS(C)(=O)=O | inactive
CCC(O)OCCCOC (stereo not given) | inactive
O=C(Oc1ccccc1)c1ccccc1 | inactive
COc1ccc(Nc2ccccc2)c(C)c1 | inactive
COc1ccc(NC(C)=O)cc1N | inactive
O=c1[nH]c(=O)n([C@H]2CCCO2)cc1F | inactive
C[Si](O[Si](C)(C)C)O[Si](C)(C)C | inactive
O=C(O)CCCC[C@@H]1SC[C@@H]2NC(=O)N[C@@H]21 | inactive
O=[N+]([O-])c1ccc(/C=C/c2ccc([N+](=O)[O-])cc2S(=O)(=O)O)c(S(=O)(=O)O)c1 | inactive
C=C(C)C(=O)Nc1ccc(Cl)c(Cl)c1 | inactive
CSCCC=O | inactive
c1ccc2c(c1)ccc1ccccc12 | inactive
C=CCNC(N)=S | inactive
